Test results taken from PubChem BioAssay (NCATS).
“And” between values parts separate entries of the source, which are not always exact repeats. Equal entries are not always repeated. Records with an inconclusive call do not appear. Where a call stands in place of a potency, no number is given. The source made the active and inactive calls. The call rests on the fitted dose curve; in most records, active means well fitted cell-killing curve with a large enough effect; inconclusive means small, poorly fitted or top-dose-only effect; inactive means no such curve, though single readings can be large or run the other way.

Test: qHTS of pediatric cancer cell lines to identify multiple opportunities for drug repurposing: Primary screen for A673 cells (AID 1347092); further: nearly all actives have a fitted effect of over 45% in size
Settings: A673 Ewing sarcoma viability, CellTiter-Glo ATP luminescence, 48 h; series mostly up to 46 µM
From the text: Drug repurposing or repositioning has been offered as a strategy for drug development in oncology programs. This approach has special potential for childhood cancers and other rare or orphan diseases, where the expected return on new drug development has been a disincentive to pharmaceuticals. […] In this project we exploit the poly-pharmacology of drugs to discover new indications via phenotypic screening of a panel of 19 well-characterized cell lines derived from solid tumors seen in children and adolescents. The goal is to identify approved drugs with previously unrecognized anticancer properties that has the potential to reveal new mechanisms and biological processes involved in carcinogenesis or drug resistance. We employed a titration-based paradigm (quantitative high-throughput screening or qHTS), where all compounds were tested at multiple concentrations for their effect on cell viability. Concentration-response curves (CRCs) were derived directly from the primary screen, and both potency and efficacy values were used to identify compounds with robust bioactivity profiles. We screened the NIH Chemical Genomics Center (NCGC) Pharmaceutical Collection (NPC) and Mechanism Interrogation Plate (MIPE) small molecule collections of approved and investigational compounds against these cell lines; and measured metabolically active cells after 48 hours of compound treatment as a proxy for cell viability. […] Assay Submitter: Nathalia J. Martinez, National Center for Advancing Translational Sciences, National Institutes of Health, Rockville, MD, USA; email: natalia.martinez@nih.gov. Shen, M et al. Quantitative high-throughput phenotypic screening of pediatric cancer cell lines identifies multiple opportunities for drug repurposing. Oncotarget 2017 Dec 19;9(4):4758-4772. PMID 29435139.
The cells were obtained from University of North Carolina (UNC), Pediatric Preclinical Testing Program (PPT), and Coriell Institute (CI). qHTS cell viability assay: Cells were assayed in growth media at a density of 500-1,000 cells/well. Five microliters of cells were dispensed into 1,536-well, white, solid-bottom, TC-treated plates (Greiner Bio One) using a multidrop dispenser and incubated at 37 degrees C, 5% CO2, under a humidified atmosphere for 5 hours. Twenty-three nanoliters of compounds and controls (neutral control DMSO or positive control bortezomib at final concentration of 2.3 uM) were subsequently transferred by Kalypsys pintool. For primary screens, the MIPE collection was tested at 11-point dilutions (final concentrations range from 0.78 nM to 46 µM) and the NPC collection at 8-point dilutions (final concentrations range from 0.59 nM to 46 µM). Compounds tested in follow-up screens were assayed at 11-point dilutions. Cells were incubated for 48 hours, followed by addition of 3 uL of CellTiter-Glo (Promega). After a 15min incubation at room temperature, samples were analyzed for luminescence intensity using a ViewLux High-throughput CCD imager equipped with clear filters.
Potency means the concentration at half of the fitted maximal effect.

SMILES	Potency
Cn1nnc2c(C(N)=O)ncn2c1=O	inactive
CCOCC(O)COc1ccc(NC(=O)CC[S+](C)C)cc1 (stereo not given)	inactive
CNC(=O)c1cc(Oc2ccc(NC(=O)Nc3ccc(Cl)c(C(F)(F)F)c3)cc2)ccn1	2.96 µM (active)
CC(=O)[C@H]1CC[C@H]2[C@@H]3CCC4=CC(=O)CC[C@]4(C)[C@H]3CC[C@]12C	1.18 µM (active)
NC(=O)c1cccnc1	inactive
NCCCC(O)(P(=O)(O)O)P(=O)(O)O	inactive
OC(Cn1cncn1)(Cn1cncn1)c1ccc(F)cc1F	inactive
COc1ccc2c(c1)c(CC(=O)OCC(=O)O)c(C)n2C(=O)c1ccc(Cl)cc1	inactive
C[C@@H]1C[C@H]2[C@@H]3CCC4=CC(=O)C=C[C@]4(C)[C@@]3(Cl)[C@@H](O)C[C@]2(C)[C@@]1(OC(=O)c1ccco1)C(=O)CCl	0.59 µM (active)
CN1CCN(c2c(F)cc3c(=O)c(C(=O)O)cn(CCF)c3c2F)CC1	inactive
Cc1ccc(S(=O)(=O)N[C@@H](Cc2ccccc2)C(=O)CCl)cc1	14.8 µM (active)
COc1cc(NCc2ccc3nc(N)nc(N)c3c2C)cc(OC)c1OC	3.72 µM (active) and 168 nM (active)
COc1ccc(-c2ccc3cc(C(=O)O)ccc3c2)cc1C12CC3CC(CC(C3)C1)C2	inactive
CCN(CC)CCn1c(=O)c(Cc2ccc(OC)cc2)nc2ccccc21	inactive
COc1ncnc(NS(=O)(=O)c2ccc(N)cc2)c1OC	inactive
Cc1nnc(C(=O)NC(C)(C)c2nc(C(=O)NCc3ccc(F)cc3)c(O)c(=O)n2C)o1	inactive
O=S(=O)(c1cccc2cnccc12)N1CCCNCC1	18.7 µM (active)
NS(=O)(=O)c1cc2c(cc1Cl)NC(C(Cl)Cl)NS2(=O)=O (stereo not given)	inactive
O=C(O)c1cn(C2CC2)c2cc(N3CCNCC3)c(F)cc2c1=O	inactive
CCn1cc(C(=O)O)c(=O)c2cc(F)c(N3CCNCC3)nc21	inactive

SMILES	Potency
CN(C)CCc1c[nH]c2ccc(CS(=O)(=O)N3CCCC3)cc12	inactive
CCOC(=O)c1ccc(C#Cc2ccc3c(c2)C(C)(C)CCS3)nc1	23.5 µM (active)
COc1cc2nc(N3CCCN(C)CC3)nc(NC3CCN(Cc4ccccc4)CC3)c2cc1OC	3.72 µM (active)
COC(=O)Nc1nc2ccc(Sc3ccccc3)cc2[nH]1	1.06 µM (active) and 935 nM (active)
CCOc1cc(N)c(Cl)cc1C(=O)NCC1CN(Cc2ccc(F)cc2)CCO1 (stereo not given)	inactive
C[C@@H]1CN(c2c(F)c(N)c3c(=O)c(C(=O)O)cn(C4CC4)c3c2F)C[C@H](C)N1	inactive
Nc1ccc(S(=O)(=O)Nc2ccccn2)cc1	inactive
COc1cc([C@@H]2c3cc4c(cc3[C@H](O)[C@H]3COC(=O)[C@H]23)OCO4)cc(OC)c1OC	84.1 nM (active) and 1 nM (active)
CN(C)c1ccc(C(=C2C=CC(=[N+](C)C)C=C2)c2ccc(N(C)C)cc2)cc1	1.06 µM (active) and 93.5 nM (active)
Nc1nc(=S)c2[nH]cnc2[nH]1	841 nM (active) and 743 nM (active)
CC(C)C1CCC(C(=O)N[C@H](Cc2ccccc2)C(=O)O)CC1 (stereo not given in full)	inactive
COc1nc(N)nc2c1ncn2[C@@H]1O[C@H](CO)[C@@H](O)[C@@H]1O	inactive
COC(=O)Nc1nc2ccc(C(=O)c3ccccc3)cc2[nH]1	106 nM (active) and 935 nM (active)
O=c1oc2c(O)c(O)cc3c(=O)oc4c(O)c(O)cc1c4c23	inactive
CCCCOc1ccc(CC(=O)NO)cc1	16.8 µM (active) and 2.96 µM (active)
CC(C)(C)C(=O)OCOP(=O)(COCCn1cnc2c(N)ncnc21)OCOC(=O)C(C)(C)C	2.11 µM (active) and 743 nM (active)
CC(C)C[C@H](NC(=O)[C@H](CCc1ccccc1)NC(=O)CN1CCOCC1)C(=O)N[C@@H](Cc1ccccc1)C(=O)N[C@@H](CC(C)C)C(=O)[C@@]1(C)CO1	10.6 nM (active) and 18.7 nM (active)
CC1=C(C(=O)O)N2C(=O)[C@@H](NC(=O)C(N)c3ccccc3)[C@H]2SC1 (stereo not given in full)	inactive
CC[C@H](NC(C)C)[C@H](O)c1ccc(O)c2[nH]c(=O)ccc12	inactive
COC(=O)Nc1nc2ccc(S(=O)c3ccccc3)cc2[nH]1 (stereo not given)	841 nM (active) and 9.35 µM (active)
